Measured values published in PubChem BioAssay (Tox21).
Several values for one entry are separate records, joined by “and”; a condition that tells them apart may be missing. Equal values may be shown once. Inconclusive results are not listed. Activity calls are given as the source filed them. Unless noted, calls come from the whole dose curve; as a rule, active = well fitted curve in the direction sought with a large enough effect in the repeat runs; inconclusive = weak or mixed curves; inactive = no such curve, though single readings can be large; an effect the other way counts as inactive or inconclusive.

Experiments:
[1] = qHTS assay to identify small molecule antagonists of the estrogen related receptor (ERR) signaling pathway from Tox21 library - cell viability counter screen (AID 1224834); note: nearly all actives have a fitted effect of over 30% in size; note: potency is the fitted concentration of half-maximal effect
How it was run: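 Fluorescence from CellTiter-Fluor gives the viability read-out, taken 30 min after reagent addition. Before that, ERR cells seeded 6 h earlier were incubated with compounds for 17.5 h at 37 C.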

[2] = qHTS assay to identify small molecule antagonists of the estrogen related receptor signaling pathway with the pleiotropic PPARgamma coactivator (PGC) from Tox21 10K library (AID 1224841; call rule not given here; note: actives are mostly falling curves and most rising ones were filed inactive; nearly all actives have a fitted effect of over 50% in size; note: potency is the fitted concentration of half-maximal effect)
How it was run: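 PGC/ERR cell line, 2,000 cells/well; 6 h pre-incubation 37 C/5% CO2; compounds (DMSO) pinned in; 18 h, 37 C; One-Glo, 30 min RT; luminescence.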

[3] = qHTS assay to identify small molecule agonists of the estrogen related receptor signaling pathway with the pleiotropic PPARgamma coactivator (PGC) from Tox21 10K library (AID 1224842); note: nearly all actives have a fitted effect of over 15% in size
How it was run: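 Luminescence from One-Glo (30 min, room temperature) measured after PGC/ERR cells had 18 h at 37 C with pinned compound (23 nL in DMSO). Cells had been seeded at 2,000 per well and pre-incubated 6 h.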

[4] = target: Luciferin 4-monooxygenase (Photinus pyralis) (UniProt P08659); assay: qHTS assay to identify small molecule inhibitors of firefly luciferase (AID 1224835); note: nearly all actives have a fitted effect of over 25% in size; note: potency is the fitted concentration of half-maximal effect
Chain of Luciferin 4-monooxygenase (Photinus pyralis) (P08659 whole entry, looked up): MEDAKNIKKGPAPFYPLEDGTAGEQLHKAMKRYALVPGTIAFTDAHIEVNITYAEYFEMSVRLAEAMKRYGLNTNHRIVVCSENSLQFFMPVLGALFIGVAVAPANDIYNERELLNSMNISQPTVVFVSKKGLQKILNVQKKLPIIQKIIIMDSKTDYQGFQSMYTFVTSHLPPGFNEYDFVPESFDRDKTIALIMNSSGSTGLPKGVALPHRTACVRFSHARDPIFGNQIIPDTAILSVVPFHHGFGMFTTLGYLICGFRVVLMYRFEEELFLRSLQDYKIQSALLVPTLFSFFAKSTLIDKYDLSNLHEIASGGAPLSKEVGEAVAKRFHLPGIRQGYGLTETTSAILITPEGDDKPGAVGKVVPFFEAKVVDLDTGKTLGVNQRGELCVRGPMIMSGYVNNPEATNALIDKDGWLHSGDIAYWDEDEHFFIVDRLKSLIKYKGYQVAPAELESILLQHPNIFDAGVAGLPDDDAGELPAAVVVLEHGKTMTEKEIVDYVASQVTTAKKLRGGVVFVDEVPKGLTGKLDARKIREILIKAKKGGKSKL
How it was run: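 Inhibition of purified Photinus luciferase is measured by luminescence. Substrate levels (D-luciferin, ATP) sit at their KM values. Each compound is tested in a concentration series.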

[5] = qHTS assay to identify small molecule agonists of the constitutive androstane receptor (CAR) signaling pathway - cell viability counter screen (AID 1224836); note: nearly all actives have a fitted effect of over 45% in size; note: potency is the fitted concentration of half-maximal effect
How it was run: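 Viability read-out: CellTiter-Fluor fluorescence after 23 h compound exposure at 37 C/5% CO2 in double-stable HepG2-CYP2B6-hCAR cells, with PK11195 present at 0.75 uM final; compounds tested in 15-point titration.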

[6] = qHTS assay to identify small molecule antagonists of the constitutive androstane receptor (CAR) signaling pathway - cell viability counter screen (AID 1224837); note: nearly all actives have a fitted effect of over 45% in size; note: potency is the fitted concentration of half-maximal effect
How it was run: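 HepG2-CYP2B6-hCAR cells, 2500/well, 4 hr pre-incubation; compound titration, 15 conc.; CITCO 50 nM final; 23 hr, 37 C/5% CO2; CellTiter-Fluor, fluorescence intensity.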

[7] = target: Nuclear receptor subfamily 1 group I member 3 (Homo sapiens) (UniProt Q14994); assay: qHTS assay to identify small molecule antagonists of the constitutive androstane receptor (CAR) signaling pathway (AID 1224838);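 note: HepG2 cells stably expressing hCAR with CYP2B6 luciferase reporter stimulated by CITCO; nearly all actives have a fitted effect of over 40% in size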; note: potency is the fitted concentration of half-maximal effect
Chain of Nuclear receptor subfamily 1 group I member 3 (Homo sapiens) (Q14994 whole entry, looked up): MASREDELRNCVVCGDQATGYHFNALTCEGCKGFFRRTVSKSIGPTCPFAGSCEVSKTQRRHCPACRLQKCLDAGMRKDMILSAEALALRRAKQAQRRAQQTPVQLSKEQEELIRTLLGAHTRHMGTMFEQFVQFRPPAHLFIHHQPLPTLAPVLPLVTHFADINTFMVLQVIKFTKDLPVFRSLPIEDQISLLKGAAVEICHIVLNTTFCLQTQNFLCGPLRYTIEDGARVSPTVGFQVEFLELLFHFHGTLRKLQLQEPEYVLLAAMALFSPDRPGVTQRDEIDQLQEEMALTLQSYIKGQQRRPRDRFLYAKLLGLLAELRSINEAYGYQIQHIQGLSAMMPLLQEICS
How it was run: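 HepG2-CYP2B6-hCAR cells; 4 h pre-incubation; cpd (15 conc) + CITCO 50 nM final; 24 h, 37 C/5% CO2; ONE-Glo, luminescence.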

[8] = qHTS assay to identify small molecule antagonists of the estrogen related receptor signaling pathway with the pleiotropic PPARgamma coactivator (PGC) from Tox21 10K library - cell viability counter screen (AID 1224840; active = well fitted cell-killing curve with a large enough effect in the repeat runs, not every such curve was filed as active; note: nearly all actives have a fitted effect of over 40% in size; note: potency is the fitted concentration of half-maximal effect)
How it was run: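 PGC/ERR cells, 2,000/well; 6 h pre-incubation 37 C/5% CO2; cpd in DMSO via pin tool; 17.5 h 37 C; CellTiter-Fluor, 30 min; fluorescence.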

[9] = target: Nuclear receptor subfamily 1 group I member 3 (Homo sapiens) (UniProt Q14994); assay: qHTS assay to identify small molecule agonists of the constitutive androstane receptor (CAR) signaling pathway (AID 1224839); note: nearly all actives have a fitted effect of over 15% in size; note: potency is the fitted concentration of half-maximal effect;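 for activation: HepG2 cells stably carrying human CAR and a CYP2B6 luciferase reporter; series mostly up to about 92 µM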
How it was run: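 Luminescence read-out (ONE-Glo, 30 min, room temperature) from double-stable HepG2-CYP2B6-hCAR cells exposed 24 h to 15-point compound series in presence of 0.75 uM PK11195 final.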

[10] = target: Thyrotropin receptor (Homo sapiens) (UniProt P16473); assay: qHTS assay to identify small molecule agonists of the thyroid stimulating hormone receptor (TSHR) signaling pathway (AID 1224843; calls by dose curve; note: nearly all actives have a fitted effect of over 45% in size; note: potency is the fitted concentration of half-maximal effect)
Chain of Thyrotropin receptor (Homo sapiens) (P16473 whole entry, looked up): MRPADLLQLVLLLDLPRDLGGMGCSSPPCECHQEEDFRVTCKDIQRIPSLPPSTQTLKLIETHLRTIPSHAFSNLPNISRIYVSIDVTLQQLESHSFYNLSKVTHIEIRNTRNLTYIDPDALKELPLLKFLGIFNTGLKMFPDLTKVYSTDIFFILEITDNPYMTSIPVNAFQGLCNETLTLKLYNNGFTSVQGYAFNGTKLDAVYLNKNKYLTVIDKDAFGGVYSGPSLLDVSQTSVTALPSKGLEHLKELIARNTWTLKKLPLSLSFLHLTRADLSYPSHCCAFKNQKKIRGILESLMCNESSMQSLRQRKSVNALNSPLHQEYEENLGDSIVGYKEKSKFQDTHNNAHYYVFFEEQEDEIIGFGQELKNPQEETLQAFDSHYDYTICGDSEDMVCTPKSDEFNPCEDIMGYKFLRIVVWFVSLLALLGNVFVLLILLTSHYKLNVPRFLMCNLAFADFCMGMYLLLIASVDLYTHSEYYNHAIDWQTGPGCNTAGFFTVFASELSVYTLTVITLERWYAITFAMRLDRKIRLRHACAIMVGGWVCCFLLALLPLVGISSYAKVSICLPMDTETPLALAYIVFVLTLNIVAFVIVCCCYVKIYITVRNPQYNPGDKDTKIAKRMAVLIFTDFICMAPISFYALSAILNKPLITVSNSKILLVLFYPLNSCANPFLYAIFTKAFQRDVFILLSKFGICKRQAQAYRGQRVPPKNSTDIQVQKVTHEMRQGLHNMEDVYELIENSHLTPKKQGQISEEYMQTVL
How it was run: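 Screening of the Tox21 10K collection used HEK293 cells engineered with TSHR at 800 cells per well. After a 30-min room-temperature compound exposure, HTRF cAMP reagents were added and fluorescence recorded 1 h later.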
% is set by controls: 0 for no effect and ±100 for the full control effect.

[O-][n+]1ccccc1SSc1cccc[n+]1[O-]
inactive: activation [3] -33.7% [at 19 µM]
active: Potency [1] 0.366 µM | Potency [2] 1.64 µM

Cc1ccc(-n2nc(C(C)(C)C)cc2NC(=O)Nc2ccc(OCCN3CCOCC3)c3ccccc23)cc1
inactive: Potency [4] | Potency [5] | Potency [6] | Potency [7] | Potency [8] | Potency [3]

OC1(c2ccc(Cl)c(C(F)(F)F)c2)CCN(CCCC(c2ccc(F)cc2)c2ccc(F)cc2)CC1
active: Potency [1] 21.1 µM | Potency [6] 13.3 µM | Potency [7] 13.3 µM | Potency [8] 18.8 µM | Potency [2] 29.8 µM
inactive: Potency [9] | Potency [3] | Potency [10]

CCCCN1C(=O)[C@@H]([C@H](O)C2CCCCC2)NC(=O)C12CCN(Cc1ccc(Oc3ccc(C(=O)O)cc3)cc1)CC2
inactive: Potency [4] | Potency [5] | Potency [7] | Potency [9] | Potency [2] | Potency [3]

Fc1ccc([C@@H]2CCNC[C@H]2COc2ccc3c(c2)OCO3)cc1
inactive: Potency [4] | Potency [5] | Potency [6] | Potency [7] | Potency [9] | Potency [8]

[Cl][Bi]([Cl])([c]1ccccc1)([c]1ccccc1)[c]1ccccc1
inactive: Potency [9]
active: Potency [1] 13.6 µM | Potency [7] 12.1 µM | Potency [8] 6.08 µM | Potency [10] 2.16 µM

CCCCCCCCn1sc(Cl)c(Cl)c1=O
inactive: Potency [9] | Potency [10]
active: Potency [4] 3.56 µM | Potency [5] 30.6 µM | Potency [6] 30.6 µM

O=C1c2ccccc2Cc2ccccc21
active: Potency [9] 21.8 µM
inactive: Potency [4] | Potency [5] | Potency [7] | Potency [8] | Potency [10]

CCCCC(CC)CN=C(N)NC(N)=NCCCCCCN=C(N)NC(N)=NCC(CC)CCCC (configuration not stated)
inactive: Potency [3]
active: Potency [1] 11.9 µM | Potency [6] 23.7 µM | Potency [8] 16.8 µM | Potency [2] 23.7 µM

CCN(CCC#N)c1ccc(N=Nc2c(Cl)cc([N+](=O)[O-])cc2Cl)cc1
active: Potency [1] 15.4 µM
inactive: Potency [7] | Potency [9] | Potency [3]

Cc1ccc(O)c2ncccc12
inactive: Potency [9] | Potency [3] | Potency [10]
active: Potency [1] 16.8 µM | Potency [7] 13.3 µM | Potency [8] 23.7 µM

c1ccc(CSCc2ccccc2)cc1
inactive: Potency [1] | Potency [7] | Potency [8]

Nc1ccc(N)c2ccccc12
active: Potency [1] 30.6 µM | Potency [8] 54.4 µM
inactive: Potency [9] | Potency [3] | Potency [10]

CN1CCN(CCC(=O)N2c3ccccc3Sc3ccc(C(F)(F)F)cc32)CC1
active: Potency [1] 29.8 µM | Potency [8] 29.8 µM
inactive: Potency [6] | Potency [3] | Potency [10]

CCN(C(=O)N(CC)c1ccccc1)c1ccccc1
inactive: Potency [4] | Potency [5] | Potency [6] | Potency [8] | Potency [3]
active: Potency [10] 61.1 µM

O=C(OCC1CO1)C1CCCCC1C(=O)OCC1CO1 (configuration not stated)
inactive: Potency [4] | Potency [5] | Potency [7] | Potency [9] | Potency [3] | Potency [10]

CSc1ccc2c(c1)C(N1CCN(C)CC1)Cc1ccccc1S2 (configuration not stated)
inactive: Potency [4] | Potency [5] | Potency [7] | Potency [9]

O=C(c1ccc(O)cc1O)c1ccc(O)cc1O
active: Potency [4] 40 µM and 44.8 µM
inactive: Potency [5] | Potency [6] | Potency [9] | Potency [8] | Potency [10]

S=c1[nH]c2ccccc2s1
inactive: Potency [5] | Potency [6] | Potency [3]
active: Potency [4] 39.9 µM | Potency [9] 54.5 µM | Potency [2] 6.11 µM

CC1=C(/C=C/C(C)=C/C=C/C(C)=C/C=O)C(C)(C)CCC1
active: Potency [1] 27.1 µM | Potency [6] 68.2 µM | Potency [9] 15.3 µM | Potency [8] 54.2 µM | Potency [10] 6.82 µM

O=C(c1ccc(F)cc1)C1CCN(CCn2c(=O)[nH]c3ccccc3c2=O)CC1
inactive: Potency [4] | Potency [5] | Potency [6] | Potency [7] | Potency [9] | Potency [8] | Potency [3]

CCCCN(CCCC)c1ccc(C(=O)c2ccccc2C(=O)O)c(O)c1
inactive: Potency [4] | Potency [6] | Potency [8] | Potency [2] | Potency [3] | Potency [10]

CNCc1cc(F)ccc1Oc1ccc(Cl)c(Cl)c1
inactive: Potency [4] | Potency [2] | Potency [3]
active: Potency [10] 54.5 µM

CCCCCCCCOc1ccccc1C(=O)Nc1ccc(C(=O)OCC[N+](C)(CC)CC)cc1
inactive: Potency [4] | Potency [6] | Potency [7] | Potency [9] | Potency [8]

C[C@H]1[C@H]2CC[C@H]3[C@@H]4CC=C5C[C@@H](N(C)C)CC[C@]5(C)[C@H]4CC[C@]23CN1C
inactive: Potency [4] | Potency [6] | Potency [7] | Potency [9] | Potency [8] | Potency [2] | Potency [3] | Potency [10]

O=c1cccccc1O
inactive: Potency [4] | Potency [6] | Potency [7] | Potency [9] | Potency [8] | Potency [10]
